Laboratory results published in PubChem BioAssay.
Inconclusive results are not listed. Calls of active or inactive are those of the source.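 The calls were made as follows, unless noted: active = normalized viability below 100% at a tested concentration; inactive = the rest.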

How the values were obtained:
[1] = P. berghei load reduction in hepatocytes – cell-based, HepG2, luciferase luminescence, HepG2 viability, primary screen (AID 624349; in the data active = parasite load remaining mostly below about 12%, no sharp cut-off; inactive = mostly above about 10%;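 also: 100% = mean of DMSO negative control wells on the same plate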); settings: P. berghei liver stage in HepG2, luciferase luminescence, concentration not given here; parasite load remaining: stronger effect = lower value; viability: measured here: HepG2 viability without parasites
[2] = Wnt pathway potentiators raising nuclear beta-catenin – imaging, WNT3A-conditioned medium, mouse C2C12, NPC library, primary screen (AID 1117326; in the data active = nuclear beta-catenin stimulation mostly above about 4.2%, no sharp cut-off; inactive = mostly below about 10%); settings: stronger effect = higher value
[3] = stimulators of insulin release from INS-1E, primary screen, cell-based, 5 mM glucose, NPC library (AID 1117329;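 active = compound raises insulin release from rat beta cells at 5 mM glucose, no numeric limit stated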); settings: rat INS-1E insulin secretion, at 10 µM, stronger effect = higher value
[4] = growth inhibition of GSK3B-pretreated HCT116 cells – cell-based, CellTiter-Glo, 0.2 to 20 µM (AID 1117336;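 active = compounds lowering colon cancer cell viability after pretreatment blocking the GSK3B kinase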); settings: HCT116 viability after GSK3B inhibitor, at 20 µM, stronger effect = higher value
[5] = inhibition of endothelial tube formation, primary screen, imaging, VEGF stimulated, CD31 staining, tube area, NPC library (AID 1117340;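 active = compound that reduces growth-factor-driven endothelial tube area in a mixed cell culture, no cutoff stated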); settings: VEGF-stimulated ADSC/ECFC co-culture, at 10 µM, stronger effect = higher value
[6] = GLP1 release stimulators, primary, NCI-H716, NPC library (AID 1117341;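 active = compound raises GLP1 secretion from the human gut endocrine cells, with no numeric limit stated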); settings: NCI-H716 cells, at 10 µM, stronger effect = higher value
[7] = HCT116 colon cancer cell growth inhibition, primary screen, CellTiter-Glo luminescence, NPC library (AID 1117342;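 active = compounds that lower survival of HCT116 colon cancer cells in the luminescence readout, no numeric limit stated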); settings: at 20 µM (top of the series)
[8] = reduced SW480 viability measured with CellTiter-Glo, NPC library, primary (AID 1117343;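 active = compounds that lower viability of the colon cancer cells in the luminescence readout, with no numeric limit stated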); settings: CellTiter-Glo luminescence; at 20 µM (top of the series) unless noted
[9] = NPC library primary testing for decreased DLD-1 cell viability via CellTiter-Glo (AID 1117346;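 active = compounds that lower survival of DLD-1 colon cancer cells in the luminescence readout, no cutoff given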); settings: DLD-1 viability, CellTiter-Glo luminescence; at 20 µM (top of the series)
[10] = EMT-state selective cytotoxicity in co-culture – imaging, PC-3E GFP, TEM4-18 mCherry, primary screen (AID 1345086;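 active = compounds killing one labelled cell type while sparing the other, by normalised counts and ratio limits, not self-fluorescent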;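 as to all read-outs here: cells exposed to compound for 72 h before imaging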;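 as to red/green cell ratio (normalised): normalised mesenchymal count divided by normalised epithelial count so high means epithelial killing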); settings: PC-3E GFP / TEM4-18 mCherry co-culture, imaging cell counts, at 1 µM; for red/green cell ratio (normalised): actives lie on both sides, counts scaled to control wells, 1 = unselective
[11] = viability loss with induced miR-34 in A549 – imaging, A549 dox-inducible miR-34, nuclei and caspase counts, primary screen (AID 1347080;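 active = compounds whose cell count with miR-34 switched on is under 0.7 times the count with it off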); settings: A549 miR-34 inducible, Hoechst nuclei count, 48 h
[12] = biological target: NAD(+) hydrolase SARM1 (Homo sapiens) (UniProt Q6SZW1); assay: blocking NAD cleavage by SARM1 SAM-TIR – cell lysate, NAD-Glo luminescence (AID 1508614;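 active = compound whose remaining NAD level is above about 45 nM, limit read from the data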;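 also: higher remaining NAD means stronger inhibition of SARM1 NADase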); settings: SAM-TIR HEK293T lysate NADase, at 1 µM, stronger effect = higher value
NAD(+) hydrolase SARM1 (Homo sapiens), sequence (Q6SZW1 whole entry, looked up): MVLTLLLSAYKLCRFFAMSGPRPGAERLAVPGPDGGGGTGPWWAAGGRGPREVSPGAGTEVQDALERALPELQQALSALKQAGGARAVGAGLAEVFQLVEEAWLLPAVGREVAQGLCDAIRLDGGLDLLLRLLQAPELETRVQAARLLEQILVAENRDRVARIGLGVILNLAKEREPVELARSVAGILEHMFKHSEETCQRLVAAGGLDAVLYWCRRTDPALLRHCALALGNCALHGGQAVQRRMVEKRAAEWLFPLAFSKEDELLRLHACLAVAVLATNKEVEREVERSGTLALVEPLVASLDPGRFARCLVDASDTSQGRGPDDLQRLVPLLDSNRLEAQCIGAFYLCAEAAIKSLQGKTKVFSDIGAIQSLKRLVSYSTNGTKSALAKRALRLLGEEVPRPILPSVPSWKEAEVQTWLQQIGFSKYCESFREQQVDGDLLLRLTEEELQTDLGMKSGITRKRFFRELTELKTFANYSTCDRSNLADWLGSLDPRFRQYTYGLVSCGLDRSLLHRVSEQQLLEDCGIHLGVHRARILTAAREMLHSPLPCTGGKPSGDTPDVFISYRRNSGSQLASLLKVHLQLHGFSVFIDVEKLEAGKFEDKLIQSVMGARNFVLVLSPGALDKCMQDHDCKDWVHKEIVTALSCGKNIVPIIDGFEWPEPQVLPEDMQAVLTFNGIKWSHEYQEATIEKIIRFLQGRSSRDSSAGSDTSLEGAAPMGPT

[13] = system: Aerobactin synthetase IucA (Klebsiella pneumoniae); assay: inhibition of K. pneumoniae IucA enzyme – biochemical, Tocris library, absorbance (AID 1345561; call rule not given here;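 also: 100% = enzyme without compound and 0% = no enzyme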); settings: purified IucA enzyme assay, absorbance (OD) read-out; stronger effect = lower value;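 tested at 8 µM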
[14] = viability loss in pontine glioma line – cell-based, SU-DIPG-XVII, MIPE5.0, CellTiter-Glo, qHTS, dose response (AID 1347060; cut-off not given, nearly all actives have AC50 up to about 26 µM); settings: CellTiter-Glo ATP luminescence
[15] = viability loss in pontine glioma line – cell-based, SU-DIPG-XIII, MIPE4.0, CellTiter-Glo, qHTS, dose response (AID 1347061; cut-off not given, nearly all actives have AC50 up to about 37 µM;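 also: cells exposed to compound for 48 hours before readout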); settings: CellTiter-Glo ATP luminescence
[16] = viability loss in pontine glioma line – cell-based, JHH-DIPG-1, MIPE4.0, CellTiter-Glo, qHTS, dose response (AID 1347062; cut-off not given, nearly all actives have AC50 up to about 27 µM); settings: JHH-DIPG-1 viability, CellTiter-Glo ATP luminescence
[17] = growth inhibition of DIPG cells – cell-based, MIPE5.0 library, qHTS (AID 1347068; cut-off not given, nearly all actives have IC50 up to about 30 µM); settings: SU-DIPG-XXV viability
[18] = drug combination growth inhibition, ovarian cancer – cell-based, oncology-focused library, rucaparib conditional, profiling panel (AID 1508598); settings: patient-derived ovarian cancer cells, CellTiter-Glo viability, 144 h, stronger effect = lower value
[19] = galactose survival enhancers in mitochondrial complex I cybrids – cell-based, galactose medium, ATP luminescence, primary screen (AID 1645843;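 active = z-score of at least 1.8 in each of two replicates, scored against plate mean and spread of sample wells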;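 also: positive z means more ATP and so rescue of galactose-driven cybrid death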); settings: complex I mutant cybrid cells, 72 h, stronger effect = higher value
[20] = measured here: epithelial PC-3E GFP cell survival
[21] = measured here: mesenchymal TEM4-18 mCherry cell survival
[22] = stronger effect = lower value, cell number ratio, induced over uninduced
[23] = measured here: relative caspase fold change +Dox/-Dox
[24] = measured here: total cells with miR-34 induction, stronger effect = lower value
[25] = measured here: total cells without miR-34 induction

CC1=C(C/C=C(\C)CCC[C@H](C)CCC[C@H](C)CCCC(C)C)C(=O)c2ccccc2C1=O
0.92: normalised cell number [10, 20]
12300: cell count [11, 25]
1.01: normalised cell number [10, 21]
inactive: parasite load remaining [1] 21.8% | nuclear beta-catenin stimulation ([2]; at 10 µM) 0.3% | insulin secretion stimulation [3] -2.6% | viability decrease [4] -3.55% | tube area decrease [5] 23.9% | GLP1 secretion stimulation [6] 2.3% | inhibition of viability [7] -10.9% | viability decrease (inhibition) [8] -45.3% | viability decrease (inhibition) [9] -6.65% | red/green cell ratio (normalised) [10] 1.1 | fold change [11, 22] 0.94 | remaining NAD [12] 10 nM
-0.8%: nuclear beta-catenin stimulation ([2]; stimulation, at 2 µM)
93.1%: viability [1]
11600: cell count [11, 24]
3.52: fold change [11, 23]

Nc1ncn([C@H]2C[C@H](O)[C@@H](CO)O2)c(=O)n1
8200: cell count [11, 24]
4.5%: nuclear beta-catenin stimulation ([2]; stimulation, at 2 µM)
9960: cell count [11, 25]
inactive: nuclear beta-catenin stimulation ([2]; at 10 µM) 7.2% | insulin secretion stimulation [3] -1.2% | viability decrease [4] 33.4% | GLP1 secretion stimulation [6] 1.6% | inhibition of viability [7] 31.2% | viability decrease (inhibition) [9] 18.9% | remaining activity [13] 97% | outcome [14] | outcome [15] | outcome [16] | outcome [17] | fold change [11, 22] 0.823 | viability ([18]; at 0.000305 µM, OCI-C5x cells, with rucaparib 10 µM, 100% = cells with rucaparib alone) 122% | viability ([18]; at 0.000305 µM, OCI-C5x cells, without rucaparib) 112% | viability ([18]; at 0.000305 µM, OCI-P5x cells, with rucaparib 20 µM, 100% = cells with rucaparib alone) 104% | viability ([18]; at 0.000305 µM, OCI-P5x cells, without rucaparib) 112% | viability ([18]; at 0.00122 µM, OCI-C5x cells, with rucaparib 10 µM, 100% = cells with rucaparib alone) 111% | viability ([18]; at 0.00122 µM, OCI-C5x cells, without rucaparib) 107% | viability ([18]; at 0.00122 µM, OCI-P5x cells, with rucaparib 20 µM, 100% = cells with rucaparib alone) 111% | viability ([18]; at 0.00122 µM, OCI-P5x cells, without rucaparib) 103% | viability ([18]; at 0.00488 µM, OCI-C5x cells, with rucaparib 10 µM, 100% = cells with rucaparib alone) 113% | viability ([18]; at 0.00488 µM, OCI-C5x cells, without rucaparib) 112% | viability ([18]; at 0.0195 µM, OCI-C5x cells, with rucaparib 10 µM, 100% = cells with rucaparib alone) 103% | viability ([18]; at 0.0195 µM, OCI-C5x cells, without rucaparib) 108% | viability ([18]; at 0.0781 µM, OCI-C5x cells, with rucaparib 10 µM, 100% = cells with rucaparib alone) 101% | viability ([18]; at 0.0781 µM, OCI-C5x cells, without rucaparib) 107% | z-score [19] 0.69
active: tube area decrease [5] 58.1% | viability decrease (inhibition) [8] 53.8% | viability ([18]; at 0.00488 µM, OCI-P5x cells, with rucaparib 20 µM, 100% = cells with rucaparib alone) 99.8% | viability ([18]; at 0.00488 µM, OCI-P5x cells, without rucaparib) 95.8% | viability ([18]; at 0.0195 µM, OCI-P5x cells, with rucaparib 20 µM, 100% = cells with rucaparib alone) 82.8% | viability ([18]; at 0.0195 µM, OCI-P5x cells, without rucaparib) 95.2% | viability ([18]; at 0.0781 µM, OCI-P5x cells, with rucaparib 20 µM, 100% = cells with rucaparib alone) 96.6% | viability ([18]; at 0.0781 µM, OCI-P5x cells, without rucaparib) 88.3% | viability ([18]; at 0.313 µM, OCI-C5x cells, with rucaparib 10 µM, 100% = cells with rucaparib alone) 85.8% | viability ([18]; at 0.313 µM, OCI-C5x cells, without rucaparib) 88.1% | viability ([18]; at 0.313 µM, OCI-P5x cells, with rucaparib 20 µM, 100% = cells with rucaparib alone) 84.8% | viability ([18]; at 0.313 µM, OCI-P5x cells, without rucaparib) 68.4% | viability ([18]; at 1.25 µM, OCI-C5x cells, with rucaparib 10 µM, 100% = cells with rucaparib alone) 80.4% | viability ([18]; at 1.25 µM, OCI-C5x cells, without rucaparib) 80% | viability ([18]; at 1.25 µM, OCI-P5x cells, with rucaparib 20 µM, 100% = cells with rucaparib alone) 68.8% | viability ([18]; at 1.25 µM, OCI-P5x cells, without rucaparib) 61.9% | viability ([18]; at 5 µM, OCI-C5x cells, with rucaparib 10 µM, 100% = cells with rucaparib alone) 49.1% | viability ([18]; at 5 µM, OCI-C5x cells, without rucaparib) 63.2% | viability ([18]; at 5 µM, OCI-P5x cells, with rucaparib 20 µM, 100% = cells with rucaparib alone) 57.9% | viability ([18]; at 5 µM, OCI-P5x cells, without rucaparib) 46.9%
1.99: fold change [11, 23]

CNC(=O)c1c(I)c(NC(C)=O)c(I)c(C(=O)O)c1I
1.25: normalised cell number [10, 20]
0.97: normalised cell number [10, 21]
9390: cell count [11, 24]
0.8%: nuclear beta-catenin stimulation ([2]; stimulation, at 2 µM)
inactive: nuclear beta-catenin stimulation ([2]; at 10 µM) 0.7% | insulin secretion stimulation [3] 0.9% | viability decrease [4] -4.1% | tube area decrease [5] 4.3% | GLP1 secretion stimulation [6] 0.4% | inhibition of viability [7] 13.4% | viability decrease (inhibition) [8] 0.4% | viability decrease (inhibition) [9] -2.95% | red/green cell ratio (normalised) [10] 0.78 | fold change [11, 22] 0.982 | remaining NAD [12] 10 nM
9560: cell count [11, 25]
0.852: fold change [11, 23]
